{"source": "PubChem BioAssay (Tox21)", "note": "Inconclusive results are not listed. Entries that show only a call come without a potency. Activity calls are given as the source filed them. The call rests on the fitted dose curve; in most records, active means well fitted cell-killing curve with a large enough effect in the repeat runs; inconclusive means weak or mixed curves, or effect the other way; inactive means flat fitted curve, though single readings scatter. Potency means the concentration at half of the fitted maximal effect.", "data": [{"assay": "qHTS assay to identify small molecule antagonists of the androgen receptor (AR) signaling pathway using the MDA cell line in the presence of 0.5 nM R1881 - cell viability counter screen (AID 1259242); further: nearly all actives have a fitted effect of over 45% in size", "settings": "MDA-kb2 viability, CellTiter-Fluor protease fluorescence, 16 h; series mostly up to 92.4 µM", "source_text": "U.S. Tox21 Program National Center for Advancing Translational Sciences [NCATS] NIH Chemical Genomics Center [NCGC] U.S. Environmental Protection Agency [EPA] National Institutes of Environmental Health Sciences [NIEHS] National Toxicology Program [NTP] U.S. Food and Drug Administration [FDA] Tox21 Assay Overview: Androgen receptor (AR) is an important member of the nuclear receptor family. Its signaling plays a critical role in AR-dependent prostate cancer and other androgen related diseases. Considerable attention has been given in the past decades to develop methods to study and screen for the environmental chemicals that have the potential to interfere with metabolic homeostasis, reproduction, developmental and behavioral functions. Therefore AR binding assay for screening androgen antagonists can be used to identify potential endocrine disruptors. MDA-kb2 cells (from ATCC, deposited by Wilson et al.) were used to screen for AR inhibitors against Tox21 compound libraries. These cells are human breast carcinoma cells that were stably transfected with a luciferase reporter gene under control of the MMTV promoter that contains response elements for both androgen receptor (AR) and glucocorticoid receptor (GR). The current screening for identification of AR inhibitors against Tox21 libraries used lower concentration of (0.5 nM) R1881 as a stimulator. The cytotoxicity of the Tox21 compound libraries against MDA-kb2 cell line was tested by measuring live-cell protease activity using CellTiter-Fluor assay in the same wells.\nTox21 Assay Protocol Summary: MDA-kb2 cells (cells cultured without CO2) were dispensed at 3,000 cells/well in 4 uL of culture medium into white wall/solid-bottom 1536-well plates (Corning Life Sciences, Corning, NY) using a Multidrop Combi (ThermoFisher Scientific, Waltham, MA) dispenser. After the assay plates were incubated at a 37C and 0% CO2 for 5 hr, 23 nL of compounds dissolved in DMSO, positive controls or DMSO only was transferred to the assay plate by a Pintool station (Kalypsys, San Diego, CA). The transfer of compounds was followed by the addition of 1 uL of 0.5 nM (final concentration) agonist (R1881)/culture medium using a Flying Reagent Dispenser (FRD, Aurora Discovery, San Diego, CA). The plates were incubated at 37C and 0% CO2 for 16 hr. For cytotoxicity assay, 1 uL of CellTiter-Fluor reagent (Promega Corporation, Madison, WI) was added to each well using the FRD and after 30 min incubation at 37C and 0% CO2, The fluorescence intensity was measured using ViewLux plate reader (PerkinElmer, Shelton, CT).", "values": [{"smiles": "C[C@H]1CC[C@@H]2[C@@H](C)[C@H]3[C@H](C[C@H]4[C@@H]5CC=C6CC(O[C@@H]7O[C@H](CO)[C@H](O)[C@H](O[C@@H]8O[C@H](CO)[C@@H](O)[C@H](O)[C@H]8O)[C@H]7O[C@H]7O[C@@H](C)[C@H](O)[C@@H](O)[C@H]7O)CC[C@]6(C)[C@H]5CC[C@]34C)N2C1", "note": "(stereo not given in full)", "Potency": "25.1 µM (active)"}, {"smiles": "COC12CC[C@@]3(C[C@@H]1C(C)(O)C(C)(C)C)[C@H]1Cc4ccc(O)c5c4[C@@]3(CCN1CC1CC1)[C@H]2O5", "note": "(stereo not given in full)", "Potency": "54.1 µM (active)"}, {"smiles": "C[C@H]1O[C@@H](O[C@H]2[C@@H](O)C[C@H](O[C@H]3[C@@H](O)C[C@H](O[C@H]4CC[C@@]5(C)[C@H](CC[C@@H]6[C@@H]5CC[C@]5(C)[C@@H](C7=CC(=O)OC7)CC[C@]65O)C4)O[C@@H]3C)O[C@@H]2C)C[C@H](O)[C@@H]1O", "Potency": "inactive"}, {"smiles": "O=[N+]([O-])c1ccc(Oc2ccc(C(F)(F)F)cc2[N+](=O)[O-])cc1", "Potency": "inactive"}, {"smiles": "CCCCCCCCCBr", "Potency": "inactive"}, {"smiles": "CC1(C)C(/C=C(\\Cl)C(F)(F)F)C1C(=O)OC(C#N)c1cccc(Oc2ccccc2)c1", "note": "(stereo not given)", "Potency": "inactive"}, {"smiles": "C[CH2][Hg][N]1C(=O)C2C(C1=O)C1(Cl)C(Cl)=C(Cl)C2(Cl)C1(Cl)Cl", "note": "(stereo not given)", "Potency": "13 µM (active)"}, {"smiles": "C1CCC2CCCCC2C1", "note": "(stereo not given)", "Potency": "inactive"}, {"smiles": "CCN", "Potency": "inactive"}, {"smiles": "CCCN(CCC)CCc1c[nH]c2ccccc12", "Potency": "inactive"}, {"smiles": "CN(CCCC(O)c1cccnc1)N=O", "note": "(stereo not given)", "Potency": "inactive"}, {"smiles": "COS(=O)(=O)c1ccc(C)cc1", "Potency": "inactive"}, {"smiles": "BrCBr", "Potency": "inactive"}, {"smiles": "C=COCCCl", "Potency": "inactive"}, {"smiles": "ClC(Cl)=C(c1ccc(Cl)cc1)c1ccc(Cl)cc1", "Potency": "inactive"}, {"smiles": "S=C=Nc1cccc2ccccc12", "Potency": "inactive"}, {"smiles": "CCCCOP(=O)(CCCC)OCCCC", "Potency": "inactive"}, {"smiles": "N#CSCSC#N", "Potency": "62.5 µM (active)"}, {"smiles": "CCN(CC)c1c([N+](=O)[O-])cc(C(F)(F)F)c(N)c1[N+](=O)[O-]", "Potency": "inactive"}, {"smiles": "Cc1c(Cl)c(=O)oc2cc(OP(=O)(OCCCl)OCCCl)ccc12", "Potency": "inactive"}, {"smiles": "Nc1ccccc1C(=O)OC/C=C/c1ccccc1", "Potency": "inactive"}, {"smiles": "Cc1cccc(OP(=O)(Oc2cccc(C)c2)Oc2cccc(C)c2)c1", "Potency": "inactive"}, {"smiles": "ClC1=C(Cl)C2(Cl)C3C(Cl)C(Cl)CC3C1(Cl)C2(Cl)Cl", "note": "(stereo not given)", "Potency": "inactive"}, {"smiles": "O=[N+]([O-])O.O=[N+]([O-])O.[Cd]", "Potency": "inactive"}, {"smiles": "CC(=O)[O-].[Tl+]", "Potency": "inactive"}, {"smiles": "CC(C)CC(C)N", "note": "(stereo not given)", "Potency": "inactive"}, {"smiles": "CC(c1ccc(O)cc1)c1ccc(O)cc1", "Potency": "inactive"}, {"smiles": "CC(C)(O)c1cnn2c(-c3ccc(F)c(-c4c(F)cccc4C#N)c3)cnc2n1", "Potency": "inactive"}, {"smiles": "C[C@@H]1CC[C@@]2(OC1)O[C@H]1[C@@H](O)[C@H]3[C@@H]4CC[C@H]5C[C@@H](O[C@@H]6O[C@H](CO)[C@H](O[C@@H]7O[C@H](CO)[C@@H](O)[C@H](O[C@@H]8OC[C@@H](O)[C@H](O)[C@H]8O)[C@H]7O[C@@H]7O[C@H](CO)[C@@H](O)[C@H](O[C@@H]8O[C@H](CO)[C@@H](O)[C@H](O)[C@H]8O)[C@H]7O)[C@H](O)[C@H]6O)[C@H](O)C[C@]5(C)[C@H]4CC[C@]3(C)[C@H]1[C@@H]2C", "Potency": "23 µM (active)"}, {"smiles": "COc1ccc(/C(=C/C(=O)N2CCOCC2)c2ccc(Cl)cc2)cc1OC", "Potency": "inactive"}, {"smiles": "C=CC(=O)N(C)C", "Potency": "inactive"}, {"smiles": "COCC(=O)N(c1c(C)cccc1C)[C@H](C)C(=O)OC", "Potency": "inactive"}, {"smiles": "CCCCCCCCCCCCCCC(Br)C(=O)O", "note": "(stereo not given)", "Potency": "inactive"}, {"smiles": "CN(C)CCc1c[nH]c2cccc(O)c12", "Potency": "inactive"}, {"smiles": "COc1ccc([N+](=O)[O-])cc1O", "Potency": "inactive"}, {"smiles": "N#CCCO", "Potency": "inactive"}, {"smiles": "FC(F)(F)c1cccc(C2=CCN(CCc3ccc4ccccc4c3)CC2)c1", "Potency": "inactive"}, {"smiles": "Cc1cc(C)c(C2=C(OC(=O)CC(C)(C)C)C3(CCCC3)OC2=O)c(C)c1", "Potency": "inactive"}, {"smiles": "CCC[CH2][Sn]([CH2]CCC)([CH2]CCC)[O]C(=O)c1ccccc1", "Potency": "1.54 µM (active)"}, {"smiles": "O=c1c(C2CC(c3ccc(-c4ccc(Br)cc4)cc3)Cc3ccccc32)c(O)sc2ccccc12", "note": "(stereo not given)", "Potency": "inactive"}]}]}
